Hit rate of the full screen: of about 5,500 compounds, about 2,000 (36%) were called active. Inconclusive results (about 18%) are left out. Rule as the data show it: active = normalized growth mostly below about 0.91 (no sharp cut-off); inconclusive = no clear call, values can overlap the other calls; inactive = mostly above about 0.92. The list shows a part of the results.
Test: chemical genetic growth profiling, strain panel (AID 1159580);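 also: tested at 20 µM; growth read once vehicle control cultures reached saturation at 30 °C; 1 = growth at the plate median or of vehicle wells; lower values mean less growth of the strain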
Details: growth OD

Measured: normalized growth

N[C@@H](Cc1ccc(N(CCCl)CCCl)cc1)C(=O)O
inactive: S. cerevisiae deletion strains, locus YJR075W, strain HOC1, stronger effect = lower value 0.986 | S. cerevisiae deletion strains, locus YKL009W, strain mrt4, stronger effect = lower value 0.961 | S. cerevisiae deletion strains, locus YKL068W, stronger effect = lower value 0.971 | S. cerevisiae deletion strains, locus YKL085W, strain MDH1 (second series), stronger effect = lower value 0.991 | S. cerevisiae deletion strains, locus YKL085W, strain MDH1, stronger effect = lower value 0.991 | S. cerevisiae deletion strains, locus YKL160W, strain elf1, stronger effect = lower value 0.968 | S. cerevisiae deletion strains, locus YKL190W, strain CNB1, stronger effect = lower value 0.98 | S. cerevisiae deletion strains, locus YKR001C, strain vps1, stronger effect = lower value 0.961 | S. cerevisiae deletion strains, locus YKR026C, strain gcn3, stronger effect = lower value 0.979 | S. cerevisiae deletion strains, locus YKR091W, strain srl3, stronger effect = lower value 0.975 | S. cerevisiae deletion strains, locus YLL001W, strain dnm1, stronger effect = lower value 0.929 | S. cerevisiae deletion strains, locus YLL026W, stronger effect = lower value 0.989 | S. cerevisiae deletion strains, locus YLL041C, strain sdh2, stronger effect = lower value 0.982 | S. cerevisiae deletion strains, locus YLR027C, strain aat2, stronger effect = lower value 0.995 | S. cerevisiae deletion strains, locus YLR039C, strain RIC1, stronger effect = lower value 0.96 | S. cerevisiae deletion strains, locus YLR058C, strain SHM2, stronger effect = lower value 0.968 | S. cerevisiae deletion strains, locus YLR102C, strain apc9, stronger effect = lower value 0.981 | S. cerevisiae deletion strains, locus YLR113W, strain HOG1, stronger effect = lower value 1.03 | S. cerevisiae deletion strains, locus YLR221C, strain rsa3, stronger effect = lower value 0.958 | S. cerevisiae deletion strains, locus YLR258W, strain gsy2, stronger effect = lower value 0.983 | S. cerevisiae deletion strains, locus YLR262C, strain YPT6 (second series), stronger effect = lower value 0.979 | S. cerevisiae deletion strains, locus YLR262C, strain YPT6, stronger effect = lower value 0.898 | S. cerevisiae deletion strains, locus YLR268W, strain sec22, stronger effect = lower value 0.967 | S. cerevisiae deletion strains, locus YLR320W, strain mms22, stronger effect = lower value 0.97 | S. cerevisiae deletion strains, locus YLR330W, strain CHS5, stronger effect = lower value 0.986 | S. cerevisiae deletion strains, locus YLR342W, strain FKS1 (second series), stronger effect = lower value 0.983 | S. cerevisiae deletion strains, locus YLR342W, strain FKS1, stronger effect = lower value 0.978 | S. cerevisiae deletion strains, locus YLR357W, strain rsc2, stronger effect = lower value 0.954 | S. cerevisiae deletion strains, locus YLR370C, strain arc18, stronger effect = lower value 0.978 | S. cerevisiae deletion strains, locus YLR371W, strain rom2, stronger effect = lower value 0.978 | S. cerevisiae deletion strains, locus YLR384C, strain iki3, stronger effect = lower value 0.985 | S. cerevisiae deletion strains, locus YLR418C, strain cdc73, stronger effect = lower value 0.976 | S. cerevisiae deletion strains, locus YML016C, strain PPZ1, stronger effect = lower value 0.982 | S. cerevisiae deletion strains, locus YML032C, strain rad52, stronger effect = lower value 0.979 | S. cerevisiae deletion strains, locus YML120C, strain ndi1, stronger effect = lower value 0.952 | S. cerevisiae deletion strains, locus YML124C, strain tub3, stronger effect = lower value 0.987 | S. cerevisiae deletion strains, locus YMR058W, strain fet3, stronger effect = lower value 0.983 | S. cerevisiae deletion strains, locus YMR078C, strain ctf18, stronger effect = lower value 0.961 | S. cerevisiae deletion strains, locus YMR125W, strain sto1, stronger effect = lower value 0.97 | S. cerevisiae deletion strains, locus YMR129W, stronger effect = lower value 0.981 | S. cerevisiae deletion strains, locus YMR205C, strain PFK2, stronger effect = lower value 0.974 | S. cerevisiae deletion strains, locus YMR223W, strain ubp8, stronger effect = lower value 0.987 | S. cerevisiae deletion strains, locus YMR231W, strain pep5, stronger effect = lower value 0.987 | S. cerevisiae deletion strains, locus YMR263W, strain SAP30, stronger effect = lower value 0.982 | S. cerevisiae deletion strains, locus YMR307W, strain GAS1, stronger effect = lower value 0.915 | S. cerevisiae deletion strains, locus YNL067W, strain RPL9B, stronger effect = lower value 0.984 | S. cerevisiae deletion strains, locus YNL071W, strain lat1, stronger effect = lower value 0.932 | S. cerevisiae deletion strains, locus YNL128W, strain TEP1, stronger effect = lower value 0.982 | S. cerevisiae deletion strains, locus YNL153C, strain GIM3, stronger effect = lower value 0.976 | S. cerevisiae deletion strains, locus YNL183C, strain NPR1, stronger effect = lower value 0.966 | S. cerevisiae deletion strains, locus YNL209W, strain ssb2, stronger effect = lower value 0.983 | S. cerevisiae deletion strains, locus YNL233W, strain BNI4, stronger effect = lower value 0.994 | S. cerevisiae deletion strains, locus YNL248C, strain rpa49, stronger effect = lower value 0.978 | S. cerevisiae deletion strains, locus YNL250W, strain rad50, stronger effect = lower value 0.969 | S. cerevisiae deletion strains, locus YNL271C, strain bni1, stronger effect = lower value 0.979 | S. cerevisiae deletion strains, locus YNL298W, strain CLA4, stronger effect = lower value 0.979 | S. cerevisiae deletion strains, locus YNL307C, strain MCK1, stronger effect = lower value 0.985 | S. cerevisiae deletion strains, locus YNL322C, strain KRE1 (second series), stronger effect = lower value 0.989 | S. cerevisiae deletion strains, locus YNL322C, strain KRE1, stronger effect = lower value 0.982 | S. cerevisiae deletion strains, locus YNR049C, strain mso1, stronger effect = lower value 0.977 | S. cerevisiae deletion strains, locus YNR052C, strain pop2, stronger effect = lower value 0.974 | S. cerevisiae deletion strains, locus YOL006C, strain TOP1, stronger effect = lower value 0.954 | S. cerevisiae deletion strains, locus YOL012C, strain htz1 0.837 | S. cerevisiae deletion strains, locus YOL147C, strain pex11, stronger effect = lower value 0.986 | S. cerevisiae deletion strains, locus YOR001W, strain rrp6, stronger effect = lower value 0.988 | S. cerevisiae deletion strains, locus YOR061W, strain CKA2, stronger effect = lower value 0.962 | S. cerevisiae deletion strains, locus YOR069W, strain VPS5, stronger effect = lower value 0.998 | S. cerevisiae deletion strains, locus YOR070C, strain gyp1, stronger effect = lower value 0.979 | S. cerevisiae deletion strains, locus YOR080W, strain dia2, stronger effect = lower value 0.995 | S. cerevisiae deletion strains, locus YOR083W, strain WHI5, stronger effect = lower value 0.963 | S. cerevisiae deletion strains, locus YOR106W, strain vam3, stronger effect = lower value 0.996 | S. cerevisiae deletion strains, locus YOR136W, strain idh2, stronger effect = lower value 0.989 | S. cerevisiae deletion strains, locus YOR144C, strain elg1, stronger effect = lower value 0.99 | S. cerevisiae deletion strains, locus YOR184W, strain ser1, stronger effect = lower value 0.96 | S. cerevisiae deletion strains, locus YOR231W, strain MKK1, stronger effect = lower value 1.01 | S. cerevisiae deletion strains, locus YOR265W, strain rbl2, stronger effect = lower value 0.989 | S. cerevisiae deletion strains, locus YOR270C, strain vph1, stronger effect = lower value 0.981 | S. cerevisiae deletion strains, locus YOR290C, strain snf2, stronger effect = lower value 0.909 | S. cerevisiae deletion strains, locus YOR316C, strain cot1, stronger effect = lower value 0.97 | S. cerevisiae deletion strains, locus YPL051W, strain arl3, stronger effect = lower value 0.974 | S. cerevisiae deletion strains, locus YPL055C, strain LGE1, stronger effect = lower value 0.963 | S. cerevisiae deletion strains, locus YPL078C, strain atp4, stronger effect = lower value 0.974 | S. cerevisiae deletion strains, locus YPL106C, strain sse1, stronger effect = lower value 0.976 | S. cerevisiae deletion strains, locus YPL240C, strain hsp82, stronger effect = lower value 0.989 | S. cerevisiae deletion strains, locus YPL241C, strain CIN2, stronger effect = lower value 1.04 | S. cerevisiae deletion strains, locus YPL256C, strain CLN2, stronger effect = lower value 1.02 | S. cerevisiae deletion strains, locus YPR119W, strain clb2, stronger effect = lower value 0.991 | S. cerevisiae deletion strains, locus YPR141C, strain kar3, stronger effect = lower value 0.961 | S. cerevisiae deletion strains, locus YPR163C, strain tif3, stronger effect = lower value 0.984 | S. cerevisiae deletion strains, locus YPR167C, strain met16, stronger effect = lower value 0.972 | S. cerevisiae deletion strains, strain wtn01, stronger effect = lower value 0.982 | S. cerevisiae strains, strain wild type, stronger effect = lower value 0.983

— PubChem BioAssay AID1159580 (chemical genetic matrix, 2015)
